Measured values: PubChem BioAssay

Each compound was assayed on Lefty1 (assay: Lefty1 binders on small-molecule microarrays, primary screen, biochemical, small-molecule microarray, 635/667 nm fluorescence (AID 1139)). Details: small-molecule microarray binding, fluorescence 635/667; higher = more signal.
Compound CC(C)c1ccc(NN2C(C(O)c3c(F)cccc3Cl)C=CC3C(=O)N(c4ccccc4)C(=O)C32)cc1 (stereo not given) has a composite z-score of -0.0553.
Work on CC(C)(C)OC(=O)CC[C@@]1(C(=O)O)N=C(c2ccc(OCCCO)cc2)O[C@@H]1c1ccccc1N=[N+]=[N-] yielded a composite z-score of -0.666.
COC(=O)C[C@@H]1C[C@H](C)[C@]2(O1)C(=O)N(Cc1ccccc1)c1ccc(NC(C)=O)cc12 was tested, and the composite z-score was 0.488.
With COCC1=C2[C@@H](CCc3ccccc3)OB(O)C[C@@H]2[C@@H]2C(=O)N(Cc3ccccc3)C(=O)[C@@H]2C1 the composite z-score was 0.261.
With C=CCOC(=O)[C@@H]1[C@H]2C(=O)O[C@H](c3ccccc3)[C@H](c3ccccc3)N2[C@H](c2ccc(OCCOC(=O)[C@@H]3C[C@@H]4C(=O)NCC(=O)N4[C@@H]3c3cccc(OCCO)c3)cc2)[C@@]12C(=O)Nc1ccc(I)cc12 the composite z-score was 0.914.
C=CCC(OC(C)=O)[C@@H]1[C@@H](N(Cc2cccc3ccccc23)C(=O)c2ccc(C)cc2)c2cc(OCCCO)ccc2N1C(=O)Cc1ccc(OC)cc1 (stereo not given in full) was tested, and the composite z-score was 0.203.
Compound O=C1OCCC=C[C@H]2OC34C=CCN(Cc5ccccc5)C(=O)[C@H]3N(CCCCCO)C(=O)[C@@H]4C12 (stereo not given in full) has a composite z-score of 0.475.
Work on O=C(OCCF)C1=CCC(c2cccc(Cl)c2)O1 (stereo not given) yielded a composite z-score of -0.217.
Compound [N-]=[N+]=NCc1ccccc1[C@@H]1OC(c2ccc(OCCCO)cc2)=N[C@]1(Cc1ccccc1)C(=O)N1CCCCC1 has a composite z-score of -0.0101.
Work on Cc1cc(C)c(C(O)C2C=CC3C(=O)N(c4ccccc4)C(=O)C3N2Nc2ccc(C#N)cc2)c(C)c1 (stereo not given) yielded a composite z-score of 0.302.
For C=C[C@@H](COC(C)=O)N(Cc1ccccc1[N+](=O)[O-])S(=O)(=O)c1ccc(Br)cc1, the composite z-score was 0.929.
With COc1ccc(C#Cc2ccc3c(c2)[C@]2(C(=O)N3)[C@H](c3ccc(O)cc3)N3[C@H](c4ccccc4)[C@H](c4ccccc4)OC(=O)[C@H]3[C@@H]2C(=O)NC[C@H](O)c2ccccc2)cc1 the composite z-score was 0.751.
Compound C=CCNC(=O)[C@@H]1[C@H]2C(=O)O[C@H](c3ccccc3)[C@H](c3ccccc3)N2[C@H](c2ccccc2OCCO)[C@@]12C(=O)Nc1ccc(C#CC3=CCCCC3)cc12 has a composite z-score of 1.12.
Work on [N-]=[N+]=NCc1ccccc1[C@@H]1OC(c2ccc(OCCCO)cc2)=N[C@]1(Cc1ccccc1N=[N+]=[N-])C(=O)NCc1ccccc1 yielded a composite z-score of 0.621.
COCCOC(=O)N1C(=O)[C@@]2(c3cc(C#CCCO)ccc31)[C@H](c1ccccc1OCCO)N1[C@H](c3ccccc3)[C@H](c3ccccc3)OC(=O)[C@H]1[C@@H]2C(=O)N1CCN(c2ncccn2)CC1 gave a composite z-score of 1.38.
For CCCCC=C[C@@H](NC(=O)c1ccc(C(=O)OC)cc1)c1ccccc1, the composite z-score was 0.335.
CC(C)NC(=O)[C@@H]1c2ccccc2C(=O)N(Cc2ccccc2Cl)[C@H]1c1ccc(CO)cc1 showed a composite z-score of -0.221.
COc1cc2c(cc1OC)CN(C(=O)[C@@H]1[C@H]3C(=O)O[C@H](c4ccccc4)[C@H](c4ccccc4)N3[C@H](c3ccccc3OCCO)[C@@]13C(=O)Nc1ccc(C#CCNC(N)=O)cc13)CC2 was tested, and the composite z-score was 0.768.
O=C1C=CC(=O)[C@@H]2CC(COc3ccccc3)=C3[C@@H](CCc4ccccc4)OB(O)C[C@@H]3[C@H]12 was tested, and the composite z-score was 0.411.
Compound O=C(NCc1ccccc1)[C@]1(CCS(=O)(=O)c2ccccc2)N=C(c2ccc(OCCCO)cc2)O[C@@H]1c1ccccc1 has a composite z-score of 0.469.
COc1ccc(C#Cc2ccc3c(c2)[C@]2(C(=O)N3)[C@H](C(=O)NC[C@H](O)c3ccccc3)[C@H]3C(=O)O[C@H](c4ccccc4)[C@H](c4ccccc4)N3[C@@H]2c2ccc(OCCO)cc2)cc1 was tested, and the composite z-score was 1.22.
Compound CCOc1cc(C(O)C2C=CC3C(=O)N(c4ccccc4)C(=O)C3N2Nc2ccc([N+](=O)[O-])cc2)ccc1O (stereo not given) has a composite z-score of 0.107.
In the case of [N-]=[N+]=NCc1ccccc1C[C@]1(C(=O)NCCN2CCOCC2)N=C(c2ccc(OCCCO)cc2)O[C@H]1c1ccccc1N=[N+]=[N-], the composite z-score is reported as -0.209.
C=C[C@@H](COC(C)=O)N(Cc1ccc([N+](=O)[O-])cc1)S(=O)(=O)c1ccc(Br)cc1 was tested, and the composite z-score was 0.321.
Work on COc1ccc(CCNC(=O)[C@@]2(c3ccc([N+](=O)[O-])cc3)CC(=O)N(CC34CC5CC(CC(C5)C3)C4)[C@@H]2c2ccc(CO)cc2)cc1 yielded a composite z-score of 0.981.
COCC(=C=CC[C@H](O)c1ccc(OCCO)cc1)C[C@H](O)c1cc(Cl)cc(Cl)c1O showed a composite z-score of 1.47.
For CO[C@H]1O[C@H](CO)[C@@H](OC(=O)Nc2ccc3c(c2)OCO3)[C@H](OC(=O)Nc2ccccc2)[C@H]1OC(=O)Nc1ccccc1, the composite z-score was 1.29.
COc1ccc(C(O)C2C=CC3C(=O)N(c4ccccc4)C(=O)C3N2Nc2ccc([N+](=O)[O-])cc2)cc1OCc1ccccc1 (stereo not given) gave a composite z-score of -0.29.
With [N-]=[N+]=NCc1ccccc1C[C@]1(C(=O)NCC(O)CO)N=C(c2ccc(OCCCO)cc2)O[C@H]1c1ccccc1N=[N+]=[N-] (stereo not given in full) the composite z-score was -0.923.
Compound CCOC(=O)C[C@H]1[C@H](OC(=O)Cc2ccc3c(c2)OCO3)[C@@H](NC(=O)c2ccc(-c3ccccc3)cc2)c2cc(OCCCO)ccc2N1C(=O)c1ccccc1 has a composite z-score of 0.419.
For CS(=O)(=O)CCOC(=O)C1=CC(CCCO)=CC(c2cccs2)N(Cc2cc3c(cc2Br)OCO3)C=C1C(=O)OCCS(C)(=O)=O (stereo not given), the composite z-score was 1.22.
COc1ccc([Si](C)(C)[C@H]2[C@H](CC(=O)N(CCO)Cc3ccccc3)O[C@@]3(C(=O)N(Cc4cccc(N5CCC5=O)c4)c4ccccc43)[C@@H]2C)cc1 gave a composite z-score of 1.33.
COc1cccc(C(=O)O[C@H]2CC[C@]3(C)C4=C(CCC3C2(C)C)[C@]2(C)CC[C@H]([C@H](C)CCCC(C)C)[C@@]2(C)CC4)c1 (stereo not given in full) gave a composite z-score of 0.24.
In the case of CC(C)NC(=O)[C@@H]1c2ccccc2C(=O)N(Cc2ccccc2)[C@H]1c1ccc(CO)cc1, the composite z-score is reported as -1.54.
For COc1ccc([Si](C)(C)[C@@H]2[C@@H](CC(=O)N(CCO)Cc3ccccc3)O[C@]3(C(=O)N(C)c4ccccc43)[C@H]2C)cc1, the composite z-score was 1.45.
